Results reported in a collection of fitness landscapes (doi:10.1126/science.1257360).
The full ranking holds about 140,000 sequences; the median of “enrichment ratio after two sorts for PhoP signalling” is about 0, and the highest 2% start at about 11. The list comes from a sample in which the highest values are over-represented; it also holds similar and randomly drawn sequences.

B1: PhoQ; a variant is named by its letters at X, in order, P23837 (parent)
chain: MKKLLRLFFPLSLRVRFLLATAAVVLVLSLAYGMVALIGYSVSFDKTTFRLLRGESNLFYTLAKWENNKLHVELPENIDKQSPTMTLIYDENGQLLWAQRDVPWLMKMIQPDWLKSNGFHEIEADVNDTSLLLSGDHSIQQQLQEVREDDDDAEMTHSVAVNVYPATSRMPKLTIVVVDTIPVELKSSYMVWSWFIYVLSANLLLVIPLLWVAAWWSLRPIEALAKEVRELEEHNRELLNPATTRELTSLVRNLNRLLKSERERYDKYRTTLTDLTHSLKTPLXXLQXXLRSLRSEKMSVSDAEPVMLEQISRISQQIGYYLHRASMRGGTLLSRELHPVAPLLDNLTSALNKVYQRKGVNISLDISPEISFVGEQNDFVEVMGNVLDNACKYCLEFVEISARQTDEHLYIVVEDDGPGIPLSKREVIFDRGQRVDTLRPGQGVGLAVAREITEQYEGKIVAGESMLGGARMEVIFGRQHSAPKDE

Variants of: B1
Experiment: enrichment ratio after two sorts for PhoP signalling (ratio (wild type AVST 3.29)); higher = more functional
Conditions: with PhoP (E. coli)

| Variant | enrichment ratio |
| --- | --- |
| KSMI | ≤ 0.25 |
| FSMV | 9.33 |
| TSMI | 23 |
| KSMV | ≤ 0.25 |
| TSMW | ≤ 0.25 |
| TSMV | 19.3 |
| RCKQ | ≤ 0.25 |
| VMWK | ≤ 0.25 |
| AQIM | 2.44 |
| MLWC | ≤ 0.25 |
| MGFS | 2.82 |
| MGWC | 32.1 |
| MGNS | ≤ 0.25 |
| MGLC | 19.1 |
| MGFC | 14.4 |
| MGDY | ≤ 0.25 |
| MGFA | 3.62 |
| QRLC | ≤ 0.25 |
| IHNL | ≤ 0.25 |
| VPHV | ≤ 0.25 |
| QVMI | ≤ 0.25 |
| QDPG | ≤ 0.25 |
| LMRT | ≤ 0.25 |
| HNWM | ≤ 0.25 |
| KYAN | ≤ 0.25 |
| SSAN | 12.6 |

| Variant | enrichment ratio |
| --- | --- |
| VLAN | ≤ 0.25 |
| NSAN | ≤ 0.25 |
| KSAN | ≤ 0.25 |
| SFAN | ≤ 0.25 |
| TLAN | 12.5 |
| PLAN | ≤ 0.25 |
| SRAN | ≤ 0.25 |
| SIAN | 22.8 |
| SIWN | 4.21 |
| SLAN | 13.8 |
| AYNP | ≤ 0.25 |
| MNQS | ≤ 0.25 |
| QHYQ | ≤ 0.25 |
| SAQN | ≤ 0.25 |
| KQAN | ≤ 0.25 |
| SAAN | 11.7 |
| IPYG | ≤ 0.25 |
| MDSP | 1.12 |
| NDLM | ≤ 0.25 |
| MPWY | ≤ 0.25 |
| MTWF | 11.8 |
| TTWY | 14 |
| YTWY | ≤ 0.25 |
| LTWY | 2.54 |
| MTWI | 10.2 |
| YTWF | ≤ 0.25 |

| Variant | enrichment ratio |
| --- | --- |
| MTWY | 21.6 |
| MMWF | ≤ 0.25 |
| REII | ≤ 0.25 |
| QNIY | ≤ 0.25 |
| RKGF | ≤ 0.25 |
| RLAG | ≤ 0.25 |
| LLSD | ≤ 0.25 |
| KHVD | ≤ 0.25 |
| WVTG | ≤ 0.25 |
| WRYK | ≤ 0.25 |
| DWAR | ≤ 0.25 |
| DQSP | ≤ 0.25 |
| HHVS | ≤ 0.25 |
| HLFA | ≤ 0.25 |
| AKAG | ≤ 0.25 |
| AIAG | 12.5 |
| WIAG | ≤ 0.25 |
| TIFG | ≤ 0.25 |
| KKAG | ≤ 0.25 |
| TIAG | 21.3 |
| EQNT | ≤ 0.25 |
| MHNT | ≤ 0.25 |
| ITTY | ≤ 0.25 |
| FVHV | 12.9 |
| FSHV | ≤ 0.25 |
| YTHV | ≤ 0.25 |

| Variant | enrichment ratio |
| --- | --- |
| YTQV | ≤ 0.25 |
| TTMV | 28.9 |
| TTIV | 0.549 |
| FDHV | ≤ 0.25 |
| TTPV | ≤ 0.25 |
| NVHV | ≤ 0.25 |
| STQV | 2.63 |
| TTHV | 14.6 |
| TTQV | 16.2 |
| SKAG | ≤ 0.25 |
| TMDC | ≤ 0.25 |
| CSSV | 0.253 |
| LKSK | ≤ 0.25 |
| QYAS | ≤ 0.25 |
| DYQS | ≤ 0.25 |
| HVFV | ≤ 0.25 |
| VSIQ | ≤ 0.25 |
| TGHV | 16.1 |
| GGHV | ≤ 0.25 |
| RGHV | ≤ 0.25 |
| YHQM | ≤ 0.25 |
| DRRP | ≤ 0.25 |
| ADSC | ≤ 0.25 |
| ANSC | 11.9 |
| ARSC | ≤ 0.25 |
| TKSC | 5.09 |

| Variant | enrichment ratio |
| --- | --- |
| AKSC | 23.2 |
| ANSK | ≤ 0.25 |
| VIHS | ≤ 0.25 |
| QISE | ≤ 0.25 |
| IIPR | ≤ 0.25 |
| TIIG | ≤ 0.25 |
| QRWT | ≤ 0.25 |
| MEWT | 34.7 |
| MMWT | ≤ 0.25 |
| QQWT | ≤ 0.25 |
| MPWT | ≤ 0.25 |
| QEWT | 11.3 |
| TSWT | 13.4 |
| TPWT | ≤ 0.25 |
| LCWT | ≤ 0.25 |
| MKWT | ≤ 0.25 |
| QLWT | ≤ 0.25 |
| QIWT | 20.8 |
| LESG | ≤ 0.25 |
| KRHA | ≤ 0.25 |
| DVYV | ≤ 0.25 |
| SDAE | ≤ 0.25 |
| YELP | ≤ 0.25 |
| EIRK | ≤ 0.25 |
| ESAA | ≤ 0.25 |
| EVKR | ≤ 0.25 |

| Variant | enrichment ratio |
| --- | --- |
| KHRA | ≤ 0.25 |
| IFHG | ≤ 0.25 |
| MCIH | ≤ 0.25 |
| NEWT | 32 |
| KEWT | ≤ 0.25 |
| DMWT | ≤ 0.25 |
| MQWT | 21.2 |
| MRWT | ≤ 0.25 |
| FFWT | ≤ 0.25 |
| QGWT | 36 |
| TTWT | 15 |
| ITWT | ≤ 0.25 |
| VRWT | ≤ 0.25 |
| FQWT | ≤ 0.25 |
| YTWT | ≤ 0.25 |
| NKIQ | ≤ 0.25 |
| ENRF | ≤ 0.25 |
| PLPI | ≤ 0.25 |
| WSFP | ≤ 0.25 |
| YDQD | ≤ 0.25 |
| VCTS | ≤ 0.25 |
| WTPD | ≤ 0.25 |
| SKDW | ≤ 0.25 |
